Measured values: ChEMBL document CHEMBL4513146, “CO-ADD screening of Karazin Kharkiv National University (Ukraine) compounds”
Potency and affinity values are given separately.

Columns and labels:
Staphylococcus aureus = conditions: Concentration 32 ug.mL-1;; ASSAY_TEST Inhibition of Bacterial Growth; detection method Absorption (OD600); MEDIA CAMHB; plate type 384well; NBS; CORNING #3640; time 18 hr
Escherichia coli = conditions: Concentration 32 ug.mL-1;; ASSAY_TEST Inhibition of Bacterial Growth; detection method Absorption (OD600); MEDIA CAMHB; plate type 384well; NBS; CORNING #3640; time 18 hr

| SMILES | Inhibition (Staphylococcus aureus) | Inhibition (Escherichia coli) |
| --- | --- | --- |
| O=c1c2sccc2n2c(=O)n(Cc3ccc(F)cc3)nc2n1CCc1ccccc1 | 10.13% | 2.04% |
| CCOc1ccc(NC(=O)Cn2nc3c4cc(-c5ccc(C)c(C)c5)nn4ccn3c2=O)cc1 | -9.23% | 1.9% |
| CCOC(=O)C1CCN(c2nc3ccccc3n3c(=O)n(CC(=O)Nc4ccccc4F)nc23)CC1 | 2.72% | -5.37% |
| COc1cccc(-c2nc(CSc3nc4ccccc4n4c(C)nnc34)c(C)o2)c1OC | 2.75% | -2.95% |
| O=c1c2nn(Cc3cccc(Cl)c3)c(=O)n2ccn1-c1ccccc1 | 0.94% | -5.32% |
| CCCc1nnc2c(=O)n(CC(=O)Nc3ccc(Cl)c(Cl)c3)c3ccccc3n12 | -1.25% | 0.68% |
| COc1cc(NC(=O)Cn2nc3c(SC4CCCCC4)nccn3c2=O)cc(OC)c1 | 0.44% | -4.73% |
| CCCCn1c(=O)c2sccc2n2c(=O)n(CC(=O)N(C)c3ccccc3)nc12 | -8.63% | -12.98% |
| CCc1cccc(NC(=O)Cn2nc3c(SC4CCCCC4)nccn3c2=O)c1 | -3.76% | -12.2% |
| CCc1ccc(N(Cc2ccccc2Cl)S(=O)(=O)c2cccn3c(C)nnc23)cc1 | 18.06% | 0.45% |
| CCc1ccc(NC(=O)Cn2nc3cc(C)nc(Nc4ccc(C)c(F)c4)n3c2=O)cc1 | -14.67% | -1.11% |
| Cc1cc(Nc2ccc(F)cc2)nc2nn(CCc3ccccc3)c(=O)n12 | 4.62% | -5.44% |
| CC(C)Cn1c(=O)c2sccc2n2c(=O)n(Cc3ccccc3Cl)nc12 | 2.13% | -6.09% |
| COc1ccc(NC(=O)c2ccc3nn(CC(=O)Nc4ccc(C(C)C)cc4)c(=O)n3c2)cc1 | 9.69% | -3.43% |
| CCCCc1ccc(NC(=O)Cn2nc3ccc(C(=O)Nc4ccc(OC)cc4)cn3c2=O)cc1 | 3.96% | -4.6% |
| CCOc1ccc(C(=O)CSc2nnc3c(=O)n(-c4cccc(OC)c4)ccn23)cc1 | 5.74% | -13.86% |
| Cc1nnc2ccc(S(=O)(=O)N(Cc3ccccc3)c3ccc(F)cc3)cn12 | -4.97% | -1.95% |

| SMILES | Inhibition (Staphylococcus aureus) | Inhibition (Escherichia coli) |
| --- | --- | --- |
| COc1ccc(-c2cc3c4nn(CC(=O)Nc5ccccc5Cl)c(=O)n4ccn3n2)cc1 | -2.84% | -5.57% |
| COc1ccc(N2CCN(C(=O)Cn3nc4c(Oc5ccccc5)nccn4c3=O)CC2)cc1 | 16.39% | 4.58% |
| Cc1ccc(CNC(=O)c2ccc3nn(CC(=O)Nc4ccc(C(F)(F)F)cc4)c(=O)n3c2)cc1 | -2.47% | -0.22% |
| COC(=O)c1ccccc1NC(=O)Cn1nc2c(Oc3ccccc3C)nccn2c1=O | 4.43% | -5.27% |
| O=C(Cn1nc2c(N3CCN(c4ccccc4)CC3)nccn2c1=O)Nc1ccc2c(c1)OCO2 | 13.69% | 0.21% |
| CCc1ccccc1NC(=O)Cn1nc2c(Sc3ccccc3CC)nccn2c1=O | 13.37% | -2.13% |
| CCC(C)NC(=O)Cn1c(=O)c2nnc(C)n2c2ccccc21 (stereo unspecified) | 9.8% | -2.5% |
| N#Cc1ccc(NC(=O)Cn2nc3c(Oc4ccccc4)nccn3c2=O)cc1 | -0.45% | -6.5% |
| Cc1c(Cl)cccc1-n1ccn2c(=S)[nH]nc2c1=O | 26.02% | 0.89% |
| CCOC(=O)c1ccc(NC(=O)CSc2nnc3c4cc(-c5ccc(OC)cc5)nn4ccn23)cc1 | 10.14% | 2.37% |
| O=S(=O)(c1cccn2cnnc12)N(Cc1ccccc1F)c1ccc(F)c(F)c1 | -22.58% | 5.15% |
| CCc1ccccc1Sc1nccn2c(=O)n(CC(=O)Nc3c(C)cccc3C)nc12 | 13.44% | 0% |
| Cc1ccccc1Cn1nc2c(=O)n(-c3ccc(Br)cc3)ccn2c1=O | 4.33% | 1.73% |
| Cc1ccc(-n2ccn3c(=O)n(Cc4cccc(Cl)c4)nc3c2=O)cc1C | 7.38% | 0.11% |
| CCCCc1ccc(NC(=O)Cn2nc3c(Sc4ccccc4CC)nccn3c2=O)cc1 | -7.41% | -10.67% |
| COc1cccc(Sc2nc3ccccc3n3c(=O)n(CC(=O)Nc4cc(C)cc(C)c4)nc23)c1 | 0.14% | 3.24% |
